# Measurements taken from PubChem BioAssay (Tox21).
# Several values for one entry are separate records, joined by “and”; a condition that tells them apart may be missing. Identical values can stand only once. Inconclusive results are not listed. A call without a number means that no potency is given here. Activity calls are given as the source filed them. Calls come from the whole dose curve; as a rule, active = well fitted cell-killing curve with a large enough effect in the repeat runs; inconclusive = weak or mixed curves, or effect the other way; inactive = no such curve, though single readings can be large or run the other way.
# Experiment: qHTS assay to identify small molecule agonists of the estrogen receptor alpha (ER-alpha) signaling pathway in the presence of an antagonist - cell viability counter screen (AID 1259386);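 note: cells exposed to compounds for 22 h at 37 °C before the viability read; nearly all actives have a fitted effect of over 30% in size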
# Conditions: VM7Luc4E2 viability, CellTiter-Fluor fluorescence, 22 h; series mostly up to 92.4 µM
# Text: National Center for Advancing Translational Sciences [NCATS]
# NIH Chemical Genomics Center [NCGC]
# U.S. Environmental Protection Agency [EPA]
# National Institutes of Environmental Health Sciences [NIEHS]
# National Toxicology Program [NTP]
# U.S. Food and Drug Administration [FDA]
# Estrogen receptor (ER), a member of nuclear hormone receptor plays an important role in development, metabolic homeostasis and reproduction. Two subtypes of ER, ER-alpha and ER-beta, have similar expression patterns with some uniqueness in both types. Endocrine disrupting chemicals (EDCs) and their interactions with steroid hormone receptors like ER causes disruption of normal endocrine function. Therefore, it is important to understand the effect of environmental chemicals in ER signaling pathway. For identifying ER agonists, VM7Luc4E2 cell line has been used in the current assay.
# VM7Luc4E2 cell line (provided by Denison MS, University of California) endogenously expresses full-length ER-alpha and is stably transfected with a plasmid containing four estrogen responsive elements (ERE) upstream of a luciferase reporter gene. This current screening for measuring luciferase reporter gene activity using VM7Luc4E2 cells against Tox21 10K library collection is a confirmation study on agonist mode screening in presence of ER-antagonist (ICI-182,780) at 10.0nM final concentration. The cytotoxicity of the compounds was tested in parallel by measuring the cell viability using CellTiter-Fluor assay system (Promega, Madison, WI) in the same wells.
# Tox21 Assay Protocol Summary:
# VM7Luc4E2 cells were cultured in phenol red free assay medium containing 10% charcoal stripped FBS for 5 days prior to the assay. The cells were dispensed at 4,000 cells in 4uL of assay medium per well into white wall/solid-bottom 1536-well plates (Corning Life Sciences, Corning, NY) using a Multidrop Combi (Thermo Fisher Scientific Inc., Waltham, MA) dispenser. After the assay plates were incubated at 37C and 5% CO2 for 24hr, 1uL of 10.0nM (final concentration) ICI-182,780 or assay buffer was added using two separate tips of Flying Reagent Dispenser (FRD, Aurora Discovery, San Diego, CA). Then 23nL of compounds dissolved in DMSO at 15 concentrations and positive controls or DMSO only was transferred to the assay plates by a Pintool station (Wako, San Diego, CA). The assay plates were incubated at 37C and 5% CO2 for 22hr. After 21hr incubation at 37C, 1uL/well CellTiter-Fluor reagent (Promega Corporation, Madison, WI) was added to each well using FRD and after 1hr incubation at 37C and 5% CO2, the fluorescence signal was measured on ViewLux plate reader (PerkinElmer, Shelton, CT).
# Potency is the fitted concentration of half-maximal effect.
row,SMILES,Potency
1,CC(=O)OC/C=C(C)/C=C/C=C(C)/C=C/C1=C(C)CCCC1(C)C,inactive
2,Nc1ccc(N=Nc2ccccc2)c(N)n1,30.8 µM (active) and 24.3 µM (active) and 26.6 µM (active)
3,C=C(C)OC(C)=O,inactive
4,CCCCCCCCCCCCCC(=O)OC(C)C,inactive
5,Cc1cccc2ccccc12,inactive
6,C1CNCCN1,inactive
7,CC(=O)/C=C/C1=C(C)CCCC1(C)C,inactive
8,Cc1c(N(C)C)c(=O)n(-c2ccccc2)n1C,inactive
9,COCC(C)N (stereo not given),inactive
10,CC(O)COc1ccccc1 (stereo not given),inactive
11,CCCCCCCCOc1ccc(C(=O)c2ccccc2)c(O)c1,inactive
12,CC1(C)O[C@@H]2[C@@H](CO[C@@]3(COS(N)(=O)=O)OC(C)(C)O[C@@H]23)O1,inactive
13,CCN(CC)CCOC(=O)c1ccc(N)cc1,inactive
14,N[C@@H](Cc1c[nH]c2ccc(O)cc12)C(=O)O,inactive
15,CCOCCO,inactive
16,Cc1cccc(C)c1O,inactive
17,C/C=C/c1ccc(O)c(OC)c1,inactive
18,COCCOCCOC,inactive
19,C[C@]12C[C@H](O)[C@H]3[C@@H](CCC4=CC(=O)CC[C@@]43C)[C@@H]1CC[C@@H]2C(=O)CO,inactive
20,Cn1cnc2c1c(=O)[nH]c(=O)n2C,inactive

row,SMILES,Potency
1,COc1cc2c(c(OC)c1OC)-c1ccc(OC)c(=O)cc1[C@@H](NC(C)=O)CC2,inactive
2,C[C@]12C=CC(=O)C=C1CC[C@@H]1[C@@H]2C(=O)C[C@@]2(C)[C@H]1CC[C@]2(O)C(=O)CO,inactive
3,NC(=O)OCC(COC(N)=O)c1ccccc1,inactive
4,c1ccc2[nH]c(-c3cscn3)nc2c1,inactive
5,O=C1OC(c2ccc(O)cc2)(c2ccc(O)cc2)c2ccccc21,inactive
6,NC(=O)c1ccc([N+](=O)[O-])cc1Cl,inactive
7,O=c1c(-c2ccc(O)cc2)coc2cc(O)cc(O)c12,inactive
8,COc1ccc(C(=O)c2ccccc2)c(O)c1,inactive
9,Cc1c(N(C)CS(=O)(=O)O)c(=O)n(-c2ccccc2)n1C,inactive
10,C#C[C@]1(O)CC[C@H]2[C@@H]3CCc4cc(O)ccc4[C@H]3CC[C@@]21C,inactive
11,COc1ccc(O)cc1,inactive
12,CCCCCCCC(=O)OCC(O)CO (stereo not given),inactive
13,COC(=O)c1ccc(C=O)cc1,inactive
14,C[C@]12CC[C@@H]3c4ccc(O)cc4C[C@@H](CCCCCCCCCS(=O)CCCC(F)(F)C(F)(F)F)[C@H]3[C@@H]1CC[C@@H]2O (stereo not given in full),inactive
15,Oc1cccc(O)c1,inactive
16,CC(=O)CCC(C)C,inactive
17,CCn1cc(C(=O)O)c(=O)c2ccc(C)nc21,inactive
18,C=CCOC(=O)CC(C)C,inactive
19,NC(=O)NO,inactive
20,N[C@@H](Cc1c[nH]c2ccccc12)C(=O)O,inactive
